This is part of a sample that, as a whole, favours compounds with a hit. Of some 83,000 tested, about 20% had one in any assay.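 Activity criterion: percent growth below 10, measured after cells in 96-well plates were exposed to a single compound concentration for 48 hours.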 Unmarked numbers belong to inactive results. The source made the active and inactive calls.

The record followed here is PubChem BioAssay (NCI).

What all share (assay): NCI-60 one-dose screen, 48 h (100 = growth as untreated, 0 = no growth, -100 = all killed)
Holding throughout (conditions): 10 µM unless noted

Assay [1] deals with NCI-H23 lung.
In assay [2] the test system is NCI-H226 lung.
Assay [3] deals with NCI-H322M lung.
Assay [4] concerns HOP-62 NSCLC.
Assay [5] concerns NCI-H460 lung.
Assay [6] relates to HOP-92 NSCLC.
Assay [7] has as its system NCI-H522 lung.
In assay [8] the test system is A549/ATCC NSCLC.
The subject of assay [9] is 786-0 renal.
Assay [10] deals with COLO 205 colon.

For the molecule `CN(C)c1ccc(/C=C/c2n(Cc3ccc4ccccc4c3)c3ccccc3[n+]2Cc2ccc3ccccc3c2)cc1`, the growth in [1] was -91.4% (active); in [2], -65.2% (active); in assay [3], -90% (active); in assay [4], -63.3% (active); in [5], -75.9% (active); in assay [6] it was -67.2% (active). The growth in assay [7] is -69.1% (active); in assay [8], -53.4% (active); in assay [9] it was -72% (active); in [10] it was -41.7% (active).
As for `Clc1ccc(-c2nc3c4c(-c5ccccc5)c(-c5ccccc5)n(Cc5ccccc5)c4ncn3n2)cc1`, the growth was 2.75% (active) in [1]; -3.39% (active) in assay [2]; 21% in assay [3]; 19.8% in assay [4]; 3.08% (active) in assay [5]; -23.1% (active) in assay [6]. The growth in [7] was -28.5% (active); in [8], 14.1%; in assay [9], 5.51% (active); in [10], -59.2% (active).
As for `COc1ccc(NC(=O)CSc2nnc(-c3ccc(-c4nc5ccc(Cl)cc5[nH]4)cc3)o2)cc1`, the growth in [1] was -15.7% (active); in [2], -18.8% (active); in assay [3] it was 35%; in [4], -25.4% (active); in [5] it was -17.2% (active); in assay [6], 4.79% (active). Moreover, the growth in assay [7] is 6.93% (active); in [8], 1.75% (active); in assay [9] it was -64.4% (active); in assay [10] it was 69.4%.
Consider `CC1=C(C(=O)Nc2ccccc2)C(c2ccc3ccccc3c2)n2c(nc3ccccc32)N1` (stereo not given), for which the growth was 73.3% in assay [1]; 84% in assay [2]; 66.3% in assay [3]; 113% in [4]; -45.5% (active) in assay [5]; 64.2% in [6]. Also, the growth in assay [7] is 63%; in assay [8], 8.83% (active); in [9] it was 10.6%; in assay [10] it was 112%.
For `COc1ccc(-c2nc3ccccc3n2CC(=O)N=Nc2c(O)[nH]c3ccc(Br)cc23)cc1`, the growth is 78.8% in [1]; 100% in assay [2]; 103% in [3]; 69.8% in [4]; 80.6% in assay [5]; 79.8% in [6]. Moreover, the growth is 67.4% in assay [7], 98.2% in assay [8], 97.3% in assay [9] and 83% in assay [10].
As for `COc1ccc(C2=NN(C(=O)[C@H]3[C@@H](c4ccco4)c4sc(=O)[nH]c4S[C@@H]3C)C(c3ccc4ccccc4c3)C2)cc1` (stereo not given in full), the growth in assay [1] is 33.8%; in assay [2] it was 29.3%; in assay [3], 49.1%; in assay [4], 59.7%; in [5], 23.8%; in [6], 29.1%. Besides, the growth is 4.06% (active) in assay [7], 17.6% in assay [8], 44.6% in [9] and 7.92% (active) in assay [10].
Regarding `COC(=O)c1c(C(=O)OC)c2c3ccccc3c3ccccc3n2c1C(=O)C(C)(C)C`, the growth is 82.8% in assay [1]; 85.7% in assay [2]; 105% in assay [3]; 118% in assay [4]; 80.3% in assay [5]; 55.7% in assay [6]. Further, the growth in assay [7] was 73.6%; in assay [8], 101%; in assay [9] it was 86.6%; in assay [10], 80.1%.
Turning to `Cc1ccc(C(=O)Nc2cccc(C(=O)NC(=S)Nc3ccc(S(N)(=O)=O)cc3)c2)cc1`, the growth is 76.9% in assay [1]; 67.5% in assay [2]; 87.3% in assay [3]; 74.9% in [4]; 77.8% in assay [5]; 67.5% in [6]. For the same molecule, the growth in [7] was 48.6%; in assay [8] it was 74.7%; in [9] it was 81.7%; in [10], 98.4%.
For `NCCCCn1c(SCCc2c[nH]c3ccccc23)nnc1-c1ccc2ccccc2n1`, the growth in assay [1] was 11.4%; in [2], 55.2%; in [3] it was 18.1%; in [4], -49.7% (active); in [5], -76.9% (active); in [6] it was -8.52% (active). Further, the growth in [7] is -73.1% (active); in assay [8], 8.17% (active); in assay [9] it was -92.3% (active); in [10], -66.6% (active).
For `Fc1cccc(CNc2nc(SCCN3CCOCC3)nc3c2cnn3CC(Cl)c2ccc(Br)cc2)c1` (stereo not given), the growth in assay [1] was 46.2%; in assay [2], 27.5%; in [3] it was 81.7%; in assay [4], 44.9%; in [5], 7.02% (active); in [6] it was 20.3%. The growth is 36.8% in assay [7], 19.9% in assay [8], 20.9% in [9] and -9.76% (active) in [10].
Regarding `Cc1cc(C)c2[nH]c(=O)c(C(c3nnnn3Cc3ccc4c(c3)OCO4)N3CCN(C)CC3)cc2c1` (stereo not given), the growth in assay [1] was 105%; in assay [2], 102%; in assay [3], 107%; in assay [4], 111%; in [5], 112%; in assay [6], 99.9%. Moreover, the growth is 120% in assay [7], 105% in assay [8], 97.9% in assay [9] and 114% in assay [10].
